The values below come from PubChem BioAssay.

This assay in a line: probe aNOTCH3 binding on compound microarray – biochemical, small-molecule microarray, 635/667 nm fluorescence, primary screen (AID 1120).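 Also: probe is a biotin-tagged antibody raised against NOTCH3 rather than NOTCH3 protein; score merges spot fluorescence near 667 nm with spot signal to noise.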 The conditions noted are these: higher = more signal.
As to `CCCC=C(CCC)[C@@H](NS(=O)(=O)c1ccc(-c2ccccc2)cc1)c1ccc(C(=O)OC)cc1`, the composite z-score is -0.0846.
The value for `COc1ccc([Si](C)(C)[C@@H]2[C@@H](CC(=O)N(CCO)Cc3ccccc3)O[C@]3(C(=O)N(Cc4cccc(N5CCC5=O)c4)c4ccccc43)[C@H]2C)cc1` was -0.0647; that for `CCC1=C2CN(Cc3ccccc3Br)[C@@H]([C@@H](O)Cc3ccccc3)C2C=CCC1` (some centres undefined) was -0.0277; that for `CO[C@H]1COC(=O)[C@H](C)COC(=O)[C@H](Cc2ccccc2)NC(=O)CC=C[C@H]1C` was 0.62.
In the case of `Cc1ccc(S[C@]2(C(=O)NC3CC3)CC(=O)N(Cc3cc(C(F)(F)F)cc(C(F)(F)F)c3)[C@@H]2c2ccc(CO)cc2)cc1`, the composite z-score was -0.0345.
`CCCC[C@@H]1C[C@H]1[C@@H](NC(=O)c1cccs1)c1ccc(Cl)cc1` showed a composite z-score of -0.201.
The value for `COC(=O)C(CC#Cc1ccc2c(c1)[C@]1(C(=O)N2)[C@H](C(=O)N2CCCCCCC2)[C@H]2C(=O)O[C@H](c3ccccc3)[C@H](c3ccccc3)N2[C@@H]1c1ccc(O)cc1)C(=O)OC` was -0.379; that for `CC(C)N1CC=CC23O[C@@H]4/C=C\CCCOC(=O)C4[C@H]2C(=O)N(CCO)[C@@H]3C1=O` (some centres undefined) was -0.0918; that for `O=C1O[C@H](c2ccccc2)[C@H](c2ccccc2)N2[C@H]1[C@@H](C(=O)NC[C@H](O)c1ccccc1)[C@]1(C(=O)Nc3ccc(C#CC4=CCCCC4)cc31)[C@H]2c1ccc(OCCO)cc1` was 0.141.
The compound `Cc1ccc(S[C@]2(C(=O)NC(C)C)CC(=O)N(C3Cc4ccccc4C3)[C@@H]2c2ccc(CO)cc2)cc1` showed a composite z-score of -0.409.
`Cc1ccc(S[C@]2(C(=O)NCCCN(C)C)CC(=O)N(Cc3ccccc3)[C@@H]2c2ccc(CO)cc2I)cc1` displayed a composite z-score of 0.0762.
Under `COc1ccc([C@H]2C[C@H]3C(Br)=C[C@]2(OC)C(=O)[C@]32CO2)cc1` stands -0.0918; under `COC(=O)[C@H]1[C@@H]2COc3ccccc3[C@H]2N[C@H]1C(=O)OC`, -0.0351; under `C=CC[C@]1(C(N)=O)N=C(c2ccc(OCCCO)cc2)O[C@H]1c1ccccc1CN=[N+]=[N-]`, -0.0502.
`CC(C)[Si](OCC[C@H]1O[C@]2(C(=O)N(Cc3ccccc3)c3ccccc32)[C@@H](C)[C@@H]1[Si](C)(C)O)(C(C)C)C(C)C` returned a composite z-score of 0.0026.
Under `CC(C)[Si](OCCCNS(=O)(=O)c1ccc(Br)cc1)(C(C)C)C(C)C` stands 0.107; under `C=CCOC(=O)[C@@H]1[C@H]2C(=O)O[C@H](c3ccccc3)[C@H](c3ccccc3)N2[C@H](c2ccc(OCCOC(=O)[C@H]3C[C@H]4C(=O)N[C@@H](CCCCNC(C)=O)C(=O)N4[C@H]3c3ccc(O)cc3)cc2)[C@@]12C(=O)Nc1ccc(I)cc12`, 0.0222.
The value for `C[C@]1(C(=O)NCCN2CCOCC2)c2ccccc2C(=O)N(Cc2ccccc2)[C@H]1c1ccc(CO)cc1` was -0.257; that for `C=CCN(C(=O)C1N(c2ccc(CCO)cc2)C(=O)C2C(C(=O)O)C3C=CC21O3)C(C)(C)C` (centres undefined) was -0.549.
Under `CCOC(=O)C[C@H]1[C@H](OC(=O)Cc2ccc3c(c2)OCO3)[C@@H](NC(=O)c2ccc3ccccc3c2)c2cc(OCCCO)ccc2N1C(=O)Cc1ccc(OC)cc1` stands 0.0284; under `COc1ccc([Si](C)(C)[C@H]2[C@H](CCO)O[C@@]3(C(=O)N(Cc4ccc(N5CCCCC5=O)cc4)c4ccccc43)[C@@H]2C)cc1`, 0.25.
In the case of `COc1cc(CO)cc(I)c1O[C@H]1C=C(C(=O)NCCO)C[C@@H](N(CC2CCCCC2)C(=O)c2cc3ccccc3oc2=O)[C@@H]1O`, the composite z-score turned out to be 0.0158.
Consider `COC(=O)C1=CC(c2ccc(CO)cc2)=CC(C2CC2)N(Cc2sc3ccccc3c2Cl)C=C1C(=O)OC` (centres undefined), for which the composite z-score is 0.3.
`CSCC[C@@H]1NC(=O)CC=C[C@@H](C)COC(=O)[C@H](CCSC)NC(=O)CC=C[C@@H](C)COC1=O`: the composite z-score is -0.205.
`COC(=O)[C@@]1(Cc2ccc(OC)cc2)[C@H]2c3cc(C(=O)N(C)C)n(CCc4ccc(OC)c(Br)c4)c3C[C@H]2CN1C(=O)c1ccccc1` registered a composite z-score of 0.831.
Under `COCC(=C=CC[C@H](O)c1ccc(OCCO)cc1)C[C@H](O)c1ccccn1` stands -0.217; under `O=C(NCc1ccccc1)[C@@]1(Cc2ccccc2)COC(c2ccc(OCCCO)cc2)=N1`, 0.0539.
Under `CO[C@@H]1COC(=O)[C@H](C)NC(=O)CC=C[C@@H](C)[C@H](OC)COC(=O)[C@H](C)NC(=O)CC=C[C@H]1C` stands -0.226.
As for `CCCC=C(CCC)[C@@H](NS(=O)(=O)c1ccc(C(F)(F)F)cc1)c1ccc(-c2ccccc2)cc1`, the composite z-score stood at 0.305.
